# “And” between values parts separate entries of the source, which are not always exact repeats. Equal entries are not always repeated. About 79,000 compounds went through this panel and 15% of them were active in at least one assay; those are over-represented in the sample as a whole. A structure can be active in one record and inactive in another. The source made the active and inactive calls. Cut-off read from the data, not from the text of the source: active = growth inhibition above about 70%; inactive = the rest.
# Experiment: NCI Yeast Anticancer Drug Screen. Data for the mec2-1 strain (AID 157)
# Details: S. cerevisiae mec2-1 strain, at 33.0 µM, stronger effect = higher value
# Summary of the method: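 Growth inhibition is read against vehicle-treated controls after compound exposure of the mec2-1 yeast strain, which is defective in DNA damage repair or cell cycle control.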
row,SMILES,growth inhibition
1,O=C(O)c1ccccc1.[Ag],99% (active)
2,CC(=O)[O-].O=C([CH-]C(=O)c1ccccc1)c1ccccc1.O=C([CH-]C(=O)c1ccccc1)c1ccccc1.[Sm+3],97% (active)
3,C=C[C@H]1CN2CC[C@H]1C[C@@H]2[C@@H](O)c1ccnc2ccccc12,2% (inactive)
4,[Pt].c1ccc(P(CCP(c2ccccc2)c2ccccc2)CCP(c2ccccc2)c2ccccc2)cc1,94% (active)
5,CC12CCC(C1)C(C)(C)C2OC(=O)c1ccccc1N (stereo not drawn),1% (inactive)
6,OC1(c2ccccc2)CC2CCC(C1)N2CCCC(O)(c1ccccc1)c1ccccc1 (stereo not drawn),18% (inactive)
7,COC(=O)C(F)C(Br)C(=O)OC (stereo not drawn),98% (active)
8,CCCCCCCCCC[Se]C#N,19% (inactive)
9,CNCC(O)c1ccc(O)c(O)c1.[Pt].c1ccc([PH+](c2ccccc2)c2ccccc2)cc1.c1ccc([PH+](c2ccccc2)c2ccccc2)cc1,65% (inactive)
10,Cc1ccc(P(c2ccc(C)cc2)c2ccc(C)cc2)cc1,24% (inactive)
11,CC1CC(C)CC(C)C(O)/C(C#N)=C/C=C/CC(C2CCCC2C(=O)O)OC(=O)CC(O)C(C)C1 (stereo not drawn),98% (active)

# Same assay, conditions: S. cerevisiae mec2-1 strain, at 50.0 µM (retest, dose inferred, filed as 5.0), stronger effect = higher value
row,SMILES,growth inhibition
1,COC(COC(N)=O)C1=C(N2CC2)C(=O)C(C)=C(N2CC2)C1=O (stereo not drawn),99% (active)
2,Cc1nc(Cl)c(CBr)c(Cl)n1,100% (active)
3,C[n+]1[se]nc2cc(C(=O)c3ccccc3)ccc21 (tested in a mixture with another compound),99% (active)
4,O=C(O)c1ccccc1.[Ag],99% (active)
5,CC(=O)[O-].O=C([CH-]C(=O)c1ccccc1)c1ccccc1.O=C([CH-]C(=O)c1ccccc1)c1ccccc1.[Sm+3],42% (inactive)
6,CC(C)(Br)C(=O)C(Br)Br,99% (active)
7,COC1(OC)C(Cl)=C(Cl)C(Cl)=C1Cl,84% (active)
8,C=C[C@H]1CN2CC[C@H]1C[C@@H]2[C@@H](O)c1ccnc2ccccc12,7% (inactive)
9,[C-]#[O+].[C-]#[O+].[Ir].[O-]c1ccc2ccccc2c1N=Nc1ccccc1,-11% (inactive)
10,O=C(Nc1ccccc1)OC(C[N+](=O)[O-])C(Cl)(Cl)Cl (stereo not drawn),100% (active)
11,[Pt].c1ccc(P(CCP(c2ccccc2)c2ccccc2)CCP(c2ccccc2)c2ccccc2)cc1,94% (active)
12,CC12CCC(C1)C(C)(C)C2OC(=O)c1ccccc1N (stereo not drawn),-26% (inactive)
13,CC(=O)[O][Hg][c]1cc2c(cc1O)Cc1cc([N+](=O)[O-])ccc1-2,99% (active)
14,OC1(c2ccccc2)CC2CCC(C1)N2CCCC(O)(c1ccccc1)c1ccccc1 (stereo not drawn),10% (inactive)
15,ClC1=C(Cl)C(Cl)(Cl)SS1,99% (active)
16,COC(=O)C(F)C(Br)C(=O)OC (stereo not drawn),100% (active)
17,c1ccc2c(NCCCCCCNc3c4ccccc4nc4ccccc34)c3ccccc3nc2c1,80% (active)
18,c1ccc2c(NCCCCCCCCNc3c4ccccc4nc4ccccc34)c3ccccc3nc2c1,98% (active)
19,CN(Cc1ccccc1)CC(O)c1ccc(Cl)cc1 (stereo not drawn),23% (inactive)

row,SMILES,growth inhibition
1,Br[C](Br)(Br)[Hg][c]1ccccc1,99% (active)
2,Cc1cc(N=Nc2ccccc2C)ccc1N,52% (inactive) and 99% (active)
3,C/C(=N\N=C(/[Se])N1CC2CCC(CC2)C1)c1ccccn1,80% (active)
4,CCCCCCCCCC[Se]C#N,99% (active)
5,CNCC(O)c1ccc(O)c(O)c1.[Pt].c1ccc([PH+](c2ccccc2)c2ccccc2)cc1.c1ccc([PH+](c2ccccc2)c2ccccc2)cc1,99% (active)
6,CCN(CC)CC.CCOc1ccc(NC(=O)N=C=[N-])cc1.[CH-]1CCCCC1.[CH-]1CCCCC1.[CH-]1CCCCC1.[Cl-].[Sn+4],99% (active)
7,Cc1cc(N(C)C)c2ccccc2[n+]1CCCCCCCCCC[n+]1c(C)cc(N(C)C)c2ccccc21,99% (active)
8,CCC[CH2][Sn]1([CH2]CCC)[O]CC(CN2CCCC2)[O]1 (stereo not drawn),98% (active)
9,N#Cc1ccc([Se]c2ccccc2)cc1,96% (active)
10,O=c1ssc(Cl)c1Cl,100% (active)
11,Cc1ccc(P(c2ccc(C)cc2)c2ccc(C)cc2)cc1,98% (active)
12,O=C(O)c1ccccc1[Se][Se]c1ccccc1C(=O)O,56% (inactive)
13,CC1CC(C)CC(C)C(O)/C(C#N)=C/C=C/CC(C2CCCC2C(=O)O)OC(=O)CC(O)C(C)C1 (stereo not drawn),99% (active)
14,CCC[CH2][Pb]([Cl])([CH2]CCC)[CH2]CCC,99% (active)
15,CNC(Cc1ccccc1)c1ccc(OC)c(OC)c1 (stereo not drawn),97% (active)
16,CC1C(=O)OCC1(C)O (stereo not drawn),0% (inactive)
17,O=C(Nc1ccccc1)c1cc([N+](=O)[O-])ccc1O,97% (active)
18,N=P(c1ccccc1)(c1ccccc1)c1ccccc1 (tested in a mixture with another compound),25% (inactive)
